Among the test systems are SR leukemia; RPMI-8226 leukemia; OVCAR-8 ovarian; OVCAR-5 ovarian; OVCAR-4 ovarian; SK-OV-3 ovarian; IGROV1 ovarian; OVCAR-3 ovarian; HS 578T breast; NCI/ADR-RES ovarian.
Assay in all cases: NCI-60 one-dose screen, 48 h (100 = growth as untreated, 0 = no growth, -100 = all killed)
What all share (conditions): 10 µM unless noted

About 83,000 compounds went through this panel and 20% of them were active in at least one assay; those are over-represented in the sample as a whole.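 Each cell line was grown in a 96-well plate and treated with one concentration of compound for 48 hours. Values below 10 were considered active.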 Values without a mark were called inactive. Activity calls are given as the source filed them.

As for `C#CCn1cc(/C=N/Nc2nc(-c3ccc(Br)cc3)cs2)c2ccccc21`, the growth in the experiment on SR leukemia was 119%; in the experiment with RPMI-8226 leukemia it was 110%; in the experiment on OVCAR-8 ovarian it was 101%; in the experiment on OVCAR-5 ovarian, 97.4%; in the experiment with OVCAR-4 ovarian, 107%; with SK-OV-3 ovarian, 91.1%. Besides, the growth is 74.9% in the experiment on IGROV1 ovarian, 108% in the experiment with OVCAR-3 ovarian, 101% in the experiment with HS 578T breast and 101% in the experiment on NCI/ADR-RES ovarian.
For `C#CCN(C)CCCOc1ccc(NCc2ccc(C(=O)NO)cc2)cc1Cl`, the growth was 15.7% in the experiment with SR leukemia; 9.94% (active) in the experiment with RPMI-8226 leukemia; 14.7% in the experiment on OVCAR-8 ovarian; 23.4% in the experiment on OVCAR-5 ovarian; 31.3% in the experiment on OVCAR-4 ovarian; -4.09% (active) with SK-OV-3 ovarian. Besides, the growth is 15.6% in the experiment with IGROV1 ovarian, 24.3% in the experiment with OVCAR-3 ovarian, 25% with HS 578T breast and 7.57% (active) in the experiment with NCI/ADR-RES ovarian.
Take `CC1=C(C)C(=O)C(Nc2cccc(C(F)(F)F)c2)=C(Br)C1=O`: the growth was 26.1% in the experiment with SR leukemia; -10.8% (active) in the experiment on RPMI-8226 leukemia; 97% with OVCAR-8 ovarian; 128% with OVCAR-5 ovarian; 81.4% in the experiment with OVCAR-4 ovarian; 86% with SK-OV-3 ovarian. For the same molecule, the growth with IGROV1 ovarian was 74.8%; with OVCAR-3 ovarian, 103%; in the experiment on HS 578T breast, 99.4%; in the experiment on NCI/ADR-RES ovarian, 103%.
As for `Cc1cc(C)cc(NC2=C(Cl)C(=O)c3nc(C)ccc3C2=O)c1`, the growth in the experiment on SR leukemia is 41%; in the experiment on RPMI-8226 leukemia it was -15.1% (active); with OVCAR-8 ovarian, 73.1%; in the experiment with OVCAR-5 ovarian it was 92.7%; in the experiment with OVCAR-4 ovarian it was -5.74% (active); in the experiment on SK-OV-3 ovarian it was 107%. Besides, the growth in the experiment with IGROV1 ovarian is -62.1% (active); in the experiment with OVCAR-3 ovarian it was -0.41% (active); in the experiment on HS 578T breast, 11.1%; in the experiment with NCI/ADR-RES ovarian, 65.6%.
For `CC1=C(C)C(=O)C(Nc2ccc3c(c2)OCCO3)=C(Br)C1=O`, the growth is 77.6% in the experiment with SR leukemia; 100% with RPMI-8226 leukemia; 100% with OVCAR-8 ovarian; 108% in the experiment on OVCAR-5 ovarian; 66.8% with OVCAR-4 ovarian; 93.9% in the experiment on SK-OV-3 ovarian. Besides, the growth is 102% with IGROV1 ovarian, 109% in the experiment with OVCAR-3 ovarian, 97.3% with HS 578T breast and 97.3% in the experiment with NCI/ADR-RES ovarian.
For the molecule `CCOC(=O)c1ccc(NC2=CC(=O)C(C)=C(C)C2=O)cc1`, the growth in the experiment on SR leukemia was 50.3%; in the experiment with RPMI-8226 leukemia it was 66.1%; with OVCAR-8 ovarian, 83.7%; in the experiment on OVCAR-5 ovarian, 104%; with OVCAR-4 ovarian, -63% (active); with SK-OV-3 ovarian it was 92%. Also, the growth with IGROV1 ovarian was 79.2%; in the experiment with OVCAR-3 ovarian, 0.628% (active); with HS 578T breast it was 94.1%; in the experiment on NCI/ADR-RES ovarian, 65.4%.
As to `CCNCCOc1ccc(/C(=C(/CC)c2ccc(Cl)cc2)c2ccc(OCCCN(C)C)cc2)cc1`, the growth is -36.8% (active) with SR leukemia; -36.2% (active) with RPMI-8226 leukemia; -81.7% (active) with OVCAR-8 ovarian; -93% (active) in the experiment with OVCAR-5 ovarian; -88% (active) in the experiment on OVCAR-4 ovarian; -93.8% (active) in the experiment on SK-OV-3 ovarian. Also, the growth with IGROV1 ovarian was -82.3% (active); with OVCAR-3 ovarian it was -77.4% (active); in the experiment with HS 578T breast, -51.1% (active); in the experiment with NCI/ADR-RES ovarian, -82.5% (active).
In the case of `C#Cc1cc(C(=O)Nc2ccc(CNCCN3CCOCC3)c(C(F)(F)F)c2)ccc1C`, the growth is 67.8% with SR leukemia; 74.5% in the experiment with RPMI-8226 leukemia; 105% in the experiment on OVCAR-8 ovarian; 98.6% with OVCAR-5 ovarian; 79.1% with OVCAR-4 ovarian; 94.1% in the experiment on SK-OV-3 ovarian. Also, the growth was 101% in the experiment on IGROV1 ovarian, 94.1% with OVCAR-3 ovarian, 81.4% with HS 578T breast and 94.3% in the experiment on NCI/ADR-RES ovarian.
Consider `Clc1ccc2[nH]cc(-c3cncn3CCc3ccc4c(c3)OCO4)c2c1`, for which the growth with SR leukemia is 62.1%; with RPMI-8226 leukemia it was 42.5%; with OVCAR-8 ovarian, 76%; with OVCAR-5 ovarian, 76.2%; in the experiment with OVCAR-4 ovarian it was 33%; in the experiment on SK-OV-3 ovarian, 81%. Besides, the growth in the experiment with IGROV1 ovarian was 76.8%; in the experiment with OVCAR-3 ovarian it was 67.6%; in the experiment on HS 578T breast, 69.7%; with NCI/ADR-RES ovarian, 78.6%.
Regarding `COc1ccc(C(C)=C(c2ccc(OCCN3CCCCCC3)cc2)c2ccc(OCCN3CCCCCC3)cc2)cc1`, the growth with SR leukemia is -12.1% (active); with RPMI-8226 leukemia, -44.9% (active); in the experiment with OVCAR-8 ovarian, 0.8% (active); in the experiment with OVCAR-5 ovarian it was 22.9%; in the experiment with OVCAR-4 ovarian, -66.7% (active); in the experiment with SK-OV-3 ovarian, 72.9%. Moreover, the growth with IGROV1 ovarian is -67.9% (active); in the experiment with OVCAR-3 ovarian, -47.2% (active); in the experiment on HS 578T breast, -52.1% (active); in the experiment with NCI/ADR-RES ovarian it was -60% (active).
On to `CC1=C(C)C(=O)C(Nc2ccc(C)c(C)c2)=C(Br)C1=O`, for which the growth is 43.6% with SR leukemia; 29.8% in the experiment on RPMI-8226 leukemia; 100% in the experiment on OVCAR-8 ovarian; 111% with OVCAR-5 ovarian; 55.1% with OVCAR-4 ovarian; 100% with SK-OV-3 ovarian. Besides, the growth in the experiment with IGROV1 ovarian was 90.9%; in the experiment on OVCAR-3 ovarian it was 109%; with HS 578T breast, 97.4%; in the experiment on NCI/ADR-RES ovarian it was 82.7%.
As to `C#CCOc1cccc(-c2nc(N)nc(Nc3ccccc3SSc3ccccc3Nc3nc(N)nc(-c4cccc(OCC#C)c4)n3)n2)c1`, the growth in the experiment on SR leukemia is -16.2% (active); in the experiment on RPMI-8226 leukemia, 22%; in the experiment on OVCAR-8 ovarian it was 16.7%; in the experiment with OVCAR-5 ovarian it was 45%; in the experiment on OVCAR-4 ovarian it was 80.9%; in the experiment on SK-OV-3 ovarian, 91.5%. For the same molecule, the growth in the experiment on IGROV1 ovarian is -5.3% (active); in the experiment on OVCAR-3 ovarian, 79.7%; in the experiment with HS 578T breast, 51.9%; in the experiment with NCI/ADR-RES ovarian it was 5.66% (active).
As for `C#C[C@]1(O)CC[C@H]2[C@@H]3CC=C4c5sc(Nc6cc(Cl)ccc6OC)nc5CC[C@]4(C)[C@H]3CC[C@@]21C`, the growth was 3.9% (active) with SR leukemia; -35.1% (active) in the experiment with RPMI-8226 leukemia; 52.5% in the experiment on OVCAR-8 ovarian; 67.5% in the experiment with OVCAR-5 ovarian; 52.5% in the experiment with OVCAR-4 ovarian; -6.24% (active) in the experiment on SK-OV-3 ovarian. Also, the growth was 43.5% in the experiment with IGROV1 ovarian, 25.3% with OVCAR-3 ovarian, -7.86% (active) in the experiment on HS 578T breast and 56.4% with NCI/ADR-RES ovarian.

For the origin of these results see PubChem BioAssay (NCI).
